The values below come from paper PMC11006913.

Changes are numbered by the printed parent chain.

Common to all, as to assay: PBM; 200 nM protein, PBS
Common to all, as to conditions: dsDNA, one strand shown

In test [1] the target is PRRX1 (Homo sapiens, UniProt P54821 80-166, F113S).
Test [2] addresses PRRX1 (Homo sapiens, UniProt P54821 80-166).
For test [3], the target named is T1, SIX6 (Homo sapiens, UniProt O95475 114-200, T165P).
T1 sequence: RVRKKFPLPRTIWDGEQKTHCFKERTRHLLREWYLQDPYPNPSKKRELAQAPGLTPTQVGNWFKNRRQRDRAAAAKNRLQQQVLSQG

The target in test [4] is T2, SIX6 (Homo sapiens, UniProt O95475 114-200, H141N).
T2 sequence: T1 sequence with H28N, P52T

In test [5] the target is T3, SIX6 (Homo sapiens, UniProt O95475 114-200, T139Q).
T3 sequence: T1 sequence with T26Q, P52T

Test [6] concerns the target T4, SIX6 (Homo sapiens, UniProt O95475 114-200, T165A).
T4 sequence: T1 sequence with P52A

Test [7] concerns the target T5, SIX6 (Homo sapiens, UniProt O95475 114-200, T165G).
T5 sequence: T1 sequence with P52G

The target in test [8] is T6, SIX6 (Homo sapiens, UniProt O95475 114-200).
T6 sequence: T1 sequence with P52T

The target in test [9] is T7, SIX6 (Homo sapiens, UniProt O95475 114-200, T165I).
T7 sequence: T1 sequence with P52I

Test [10] has as its target T8, SIX6 (Homo sapiens, UniProt O95475 114-200, L167V).
T8 sequence: T1 sequence with P52T, L54V

Test [11] deals with T9, SIX6 (Homo sapiens, UniProt O95475 114-200, L167M).
T9 sequence: T1 sequence with P52T, L54M

Chain of PRRX1 (Homo sapiens, UniProt P54821 80-166, F113S) (P54821 80-166 F113S): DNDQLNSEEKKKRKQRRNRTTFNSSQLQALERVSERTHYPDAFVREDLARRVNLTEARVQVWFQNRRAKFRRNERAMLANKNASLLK
Chain of PRRX1 (Homo sapiens, UniProt P54821 80-166) (P54821 80-166): as the sequence (P54821 80-166 F113S) above, with S34F counted along it

Turning to CCTACTTA, the binding signal in test [1] is 10.1 upbm affinity estimate (log intensity, higher = more binding, comparable within an allelic series); in test [2] it was 11.6 upbm affinity estimate (log intensity, higher = more binding, comparable within an allelic series).

As for CTTCATTA, the binding signal was 10.5 upbm affinity estimate (log intensity, higher = more binding, comparable within an allelic series) in [1] and 12.8 upbm affinity estimate (log intensity, higher = more binding, comparable within an allelic series) in test [2]. For CCATGACG, the binding signal in [1] is 9.32 upbm affinity estimate (log intensity, higher = more binding, comparable within an allelic series); in [2], 9.37 upbm affinity estimate (log intensity, higher = more binding, comparable within an allelic series). As for ACTTTATG, the binding signal in [1] was 10 upbm affinity estimate (log intensity, higher = more binding, comparable within an allelic series); in test [2] it was 10.9 upbm affinity estimate (log intensity, higher = more binding, comparable within an allelic series). As for AGATCAAT, the binding signal was 10.1 upbm affinity estimate (log intensity, higher = more binding, comparable within an allelic series) in [1] and 11.6 upbm affinity estimate (log intensity, higher = more binding, comparable within an allelic series) in test [2].

Turning to AATATTAG, the binding signal was 10.5 upbm affinity estimate (log intensity, higher = more binding, comparable within an allelic series) in test [1] and 12.4 upbm affinity estimate (log intensity, higher = more binding, comparable within an allelic series) in test [2]. Regarding CTAGACCC, the binding signal was 9.44 upbm affinity estimate (log intensity, higher = more binding, comparable within an allelic series) in test [1] and 9.31 upbm affinity estimate (log intensity, higher = more binding, comparable within an allelic series) in test [2]. Consider CGTCACCC, for which the binding signal in test [1] was 9.47 upbm affinity estimate (log intensity, higher = more binding, comparable within an allelic series); in [2], 9.31 upbm affinity estimate (log intensity, higher = more binding, comparable within an allelic series). Take GTGTTAAC: the binding signal in test [1] was 10.1 upbm affinity estimate (log intensity, higher = more binding, comparable within an allelic series); in test [2], 11.8 upbm affinity estimate (log intensity, higher = more binding, comparable within an allelic series). For the sequence CCCAACGC, the binding signal in test [1] was 9.62 upbm affinity estimate (log intensity, higher = more binding, comparable within an allelic series); in test [2], 9.3 upbm affinity estimate (log intensity, higher = more binding, comparable within an allelic series).

For AGGAGAGC, the binding signal in [1] is 9.35 upbm affinity estimate (log intensity, higher = more binding, comparable within an allelic series); in [2], 9.36 upbm affinity estimate (log intensity, higher = more binding, comparable within an allelic series). Take CATATTGG: the binding signal in [1] was 10 upbm affinity estimate (log intensity, higher = more binding, comparable within an allelic series); in [2] it was 11.3 upbm affinity estimate (log intensity, higher = more binding, comparable within an allelic series).

Regarding AATCATGT, the binding signal in test [1] was 10.4 upbm affinity estimate (log intensity, higher = more binding, comparable within an allelic series); in [2], 12.2 upbm affinity estimate (log intensity, higher = more binding, comparable within an allelic series). Regarding AGCTCGCA, the binding signal in test [1] was 9.52 upbm affinity estimate (log intensity, higher = more binding, comparable within an allelic series); in [2], 9.05 upbm affinity estimate (log intensity, higher = more binding, comparable within an allelic series). GCTGGACC: the binding signal was 9.41 upbm affinity estimate (log intensity, higher = more binding, comparable within an allelic series) in test [1] and 9.43 upbm affinity estimate (log intensity, higher = more binding, comparable within an allelic series) in [2]. With CATCGGAC, the binding signal was 9.34 upbm affinity estimate (log intensity, higher = more binding, comparable within an allelic series) in [1] and 9.14 upbm affinity estimate (log intensity, higher = more binding, comparable within an allelic series) in [2]. For the sequence CCAACACC, the binding signal in test [1] was 9.31 upbm affinity estimate (log intensity, higher = more binding, comparable within an allelic series); in test [2], 8.85 upbm affinity estimate (log intensity, higher = more binding, comparable within an allelic series). CCTGAGGC: the binding signal in test [1] was 9.1 upbm affinity estimate (log intensity, higher = more binding, comparable within an allelic series); in test [2], 9.44 upbm affinity estimate (log intensity, higher = more binding, comparable within an allelic series). In the case of GCCAGCAC, the binding signal in test [1] was 9.45 upbm affinity estimate (log intensity, higher = more binding, comparable within an allelic series); in test [2], 9.5 upbm affinity estimate (log intensity, higher = more binding, comparable within an allelic series). As to GCCTCTCA, the binding signal in test [1] is 9.4 upbm affinity estimate (log intensity, higher = more binding, comparable within an allelic series); in test [2], 9.09 upbm affinity estimate (log intensity, higher = more binding, comparable within an allelic series). Regarding AATTCAGG, the binding signal is 9.89 upbm affinity estimate (log intensity, higher = more binding, comparable within an allelic series) in [1] and 11.3 upbm affinity estimate (log intensity, higher = more binding, comparable within an allelic series) in test [2]. AATGAGGG: the binding signal in test [1] was 9.96 upbm affinity estimate (log intensity, higher = more binding, comparable within an allelic series); in test [2], 11.2 upbm affinity estimate (log intensity, higher = more binding, comparable within an allelic series).

In the case of CGGACGAC, the binding signal in test [1] is 9.43 upbm affinity estimate (log intensity, higher = more binding, comparable within an allelic series); in test [2], 9.26 upbm affinity estimate (log intensity, higher = more binding, comparable within an allelic series). Consider CGTGTGCA, for which the binding signal in test [1] is 9.54 upbm affinity estimate (log intensity, higher = more binding, comparable within an allelic series); in test [2], 9.31 upbm affinity estimate (log intensity, higher = more binding, comparable within an allelic series).

Turning to CCCCAATA, the binding signal is 9.73 upbm affinity estimate (log intensity, higher = more binding, comparable within an allelic series) in [1] and 11 upbm affinity estimate (log intensity, higher = more binding, comparable within an allelic series) in test [2]. As to GAGGATCC, the binding signal in test [3] was 9.19 upbm affinity estimate (log intensity, higher = more binding, comparable within an allelic series).

With CCGGTATC, in [3], the binding signal was 9.21 upbm affinity estimate (log intensity, higher = more binding, comparable within an allelic series). CGATACAC: the binding signal in test [4] was 11.1 upbm affinity estimate (log intensity, higher = more binding, comparable within an allelic series); in test [5] it was 11.2 upbm affinity estimate (log intensity, higher = more binding, comparable within an allelic series); in test [6] it was 11 upbm affinity estimate (log intensity, higher = more binding, comparable within an allelic series). On to CCGGATAC, for which the binding signal in test [3] is 9.26 upbm affinity estimate (log intensity, higher = more binding, comparable within an allelic series). For CCGATCCG, the binding signal in test [3] is 9.19 upbm affinity estimate (log intensity, higher = more binding, comparable within an allelic series).

With GCGGATCC, the binding signal in test [3] is 9.05 upbm affinity estimate (log intensity, higher = more binding, comparable within an allelic series). Take ACGGATCG: the binding signal in [3] is 9.19 upbm affinity estimate (log intensity, higher = more binding, comparable within an allelic series).

Take AAGGATCC: the binding signal in test [3] is 9.15 upbm affinity estimate (log intensity, higher = more binding, comparable within an allelic series). Take CCCCTATC: the binding signal in test [3] is 9.29 upbm affinity estimate (log intensity, higher = more binding, comparable within an allelic series).

Regarding CCGATACG, the binding signal in test [3] was 9.12 upbm affinity estimate (log intensity, higher = more binding, comparable within an allelic series). Turning to CATAACAC, the binding signal in [4] was 10 upbm affinity estimate (log intensity, higher = more binding, comparable within an allelic series); in test [7], 10.3 upbm affinity estimate (log intensity, higher = more binding, comparable within an allelic series); in [5], 10.4 upbm affinity estimate (log intensity, higher = more binding, comparable within an allelic series); in test [6], 10.1 upbm affinity estimate (log intensity, higher = more binding, comparable within an allelic series); in test [8] it was 10.1 upbm affinity estimate (log intensity, higher = more binding, comparable within an allelic series); in [9], 10.1 upbm affinity estimate (log intensity, higher = more binding, comparable within an allelic series).

With TTAACAAA, the binding signal in test [1] is 10.5 upbm affinity estimate (log intensity, higher = more binding, comparable within an allelic series); in test [2] it was 12.4 upbm affinity estimate (log intensity, higher = more binding, comparable within an allelic series). With GGATACCC, the binding signal in [3] was 9.29 upbm affinity estimate (log intensity, higher = more binding, comparable within an allelic series).

As for CGATCCGC, in test [3], the binding signal is 9.21 upbm affinity estimate (log intensity, higher = more binding, comparable within an allelic series). Regarding GCGATCCC, in test [3], the binding signal is 9.24 upbm affinity estimate (log intensity, higher = more binding, comparable within an allelic series).

Take AACGATAC: the binding signal in test [4] was 11.1 upbm affinity estimate (log intensity, higher = more binding, comparable within an allelic series); in test [7], 11.2 upbm affinity estimate (log intensity, higher = more binding, comparable within an allelic series); in test [5], 11.2 upbm affinity estimate (log intensity, higher = more binding, comparable within an allelic series); in [6], 11 upbm affinity estimate (log intensity, higher = more binding, comparable within an allelic series); in test [10], 10.9 upbm affinity estimate (log intensity, higher = more binding, comparable within an allelic series).

Turning to ACTACAAT, the binding signal in [3] is 10.1 upbm affinity estimate (log intensity, higher = more binding, comparable within an allelic series).

For ACCGATCG, in test [3], the binding signal was 9.18 upbm affinity estimate (log intensity, higher = more binding, comparable within an allelic series).

In the case of GCCGATAC, the binding signal in test [3] was 9.22 upbm affinity estimate (log intensity, higher = more binding, comparable within an allelic series).

As for CGGATACC, the binding signal in [3] was 9.26 upbm affinity estimate (log intensity, higher = more binding, comparable within an allelic series).

Take CCGGATCC: in test [3], the binding signal is 9.14 upbm affinity estimate (log intensity, higher = more binding, comparable within an allelic series). CAGGGATC: the binding signal in test [3] is 9.11 upbm affinity estimate (log intensity, higher = more binding, comparable within an allelic series). On to GCGATACC, for which the binding signal is 11 upbm affinity estimate (log intensity, higher = more binding, comparable within an allelic series) in [4]; 9.27 upbm affinity estimate (log intensity, higher = more binding, comparable within an allelic series) in test [3]; 10.3 upbm affinity estimate (log intensity, higher = more binding, comparable within an allelic series) in test [11]; 11.1 upbm affinity estimate (log intensity, higher = more binding, comparable within an allelic series) in [5]. With CATATCAC, the binding signal is 11.1 upbm affinity estimate (log intensity, higher = more binding, comparable within an allelic series) in [4]; 11.1 upbm affinity estimate (log intensity, higher = more binding, comparable within an allelic series) in test [7]; 11 upbm affinity estimate (log intensity, higher = more binding, comparable within an allelic series) in test [6]; 10.9 upbm affinity estimate (log intensity, higher = more binding, comparable within an allelic series) in test [10].

On to CGGATCAG, for which the binding signal in test [3] was 9.26 upbm affinity estimate (log intensity, higher = more binding, comparable within an allelic series). The same measure, in the same setting: to CCGTATCC belongs 9.24 upbm affinity estimate (log intensity, higher = more binding, comparable within an allelic series); to CGATACGC, 9.24 upbm affinity estimate (log intensity, higher = more binding, comparable within an allelic series); to GGATCCGA, 9.08 upbm affinity estimate (log intensity, higher = more binding, comparable within an allelic series). Take AGGGGATC: the binding signal in test [3] was 9.22 upbm affinity estimate (log intensity, higher = more binding, comparable within an allelic series).
